In PubChem BioAssay AID687014 (The Scripps Research Institute Molecular Screening Center, 2013):
Among all 370,000 compounds or so, about 6,800 (1.8%) were called active. Shown is part of a subset that was picked to be rich in actives. Values without a mark were called inactive.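 The calls were made as follows: active = activation above a cutoff set at the mean of all screened compounds plus 3 SD (cut at about 10% in these data); inactive = the rest.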

Each molecule was assayed on Nuclear hormone receptor DAF-12 (Heterodera glycines), GAL4 fusion (assay: H. glycines DAF-12 receptor agonists, primary screen, cell-based, luminescence, HEK293, GAL4 fusion, UAS-luciferase (AID 687014;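 also: 0% = DMSO wells and 100% = sodium butyrate wells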)). Conditions: HEK293 GAL4-hgDAF12 UAS-luciferase reporter, agonist luminescence; at 6.8 µM; stronger effect = higher value; normalized to butyrate control.
In the case of `Cc1csc2nc(COC(=O)c3cccc(N(C)C)c3)cc(=O)n12`, the activation is reported as 1.98%.
In the case of `CCc1c(C)c2c(C)[nH]nc2oc1=O`, the activation is reported as -1.18%.
`C[C@H](O)[C@@H]1CN2CCc3ccc(-c4ccc5c(c4)OCO5)cc3[C@@H]2C[C@@H]1N(C)C(=O)C1CCCCC1` showed an activation of 5.63%.
`CS(=O)(=O)N1CCC(C(=O)N2CCN(c3ccccc3)CC2)CC1` gave an activation of -2.01%.
In the case of `O/N=C(\c1ccc2c(c1)OCCO2)C1CCCCC1`, the activation is reported as -1.1%.
In the case of `CC(C)c1cc(C(N)=O)c(NC(=O)c2cccc(COc3ccc(Br)cc3)c2)s1`, the activation is reported as 16.6% (active).
`Cc1ccc2nc(/C(C#N)=C\c3ccc(OC(=O)c4cccs4)cc3)[nH]c2c1` was tested, and the activation was 10.6% (active).
`CN(Cc1ccccc1)C(=O)COC(=O)/C=C/c1ccc2c(c1)OCO2` gave an activation of -1.56%.
For `COc1ccc(/C=C2/CCCc3ccccc3C2=O)cc1`, the activation was 16.7% (active).
With `Cc1ccc(NC(=O)C(=O)NCc2ccco2)c(C)c1` the activation was 6.27%.
With `CCOC(=O)N1CCN(C(=O)C[C@@H]2C(=O)N(CCc3ccc(Cl)cc3)C3=CCCC[C@]32C(=O)OCC)CC1` the activation was -0.14%.
Work on `N/C(=N\OC(=O)CC1CCCCC1)c1ccccc1` yielded an activation of 0.73%.
`CCCc1ccc(OCc2ccc(C(=O)N/N=C/c3cccc([N+](=O)[O-])c3)o2)c(OC)c1` was tested, and the activation was 0.57%.
`COc1ccc(C(=O)Nc2sc(C)c(C)c2CN2CCOCC2)cc1` was tested, and the activation was 11.8% (active).
`Cc1cccc(Cn2cnc3c(N)c(C)c(C)cc32)c1` was tested, and the activation was -4.28%.
Molecule `O=C(NCCCN1CCOCC1)c1ccccc1NS(=O)(=O)c1ccc(F)cc1` has an activation of -1.36%.
In the case of `Nc1cccc2c1C(=O)N(Cc1nnc(-c3ccccc3Br)o1)C2=O`, the activation is reported as -2.29%.
Molecule `O=C(Nc1c(Cl)c(C2CC2)nn1-c1ccccc1)C(Cl)(Cl)Cl` has an activation of -2.93%.
`O=S(=O)(c1ccc(Br)cc1)c1nc(-c2ccccc2)oc1N1CCOCC1` showed an activation of -0.08%.
In the case of `O=C(Nc1cccc(-n2cnnn2)c1)c1cccnc1`, the activation is reported as 0.26%.
Work on `CN(c1ccccc1)S(=O)(=O)c1ccc(C(=O)NCCc2ccccc2)cc1` yielded an activation of 4.14%.
`CC(C)(C)NC(=O)C(c1cccnc1)N(C(=O)c1cnco1)c1ccc(C(C)(C)C)cc1` (stereo not given) was tested, and the activation was -4.87%.
For `C=CCN1C(=O)[C@H](CC(=O)N2CCN(C(=O)OCC)CC2)[C@@]2(C(=O)OCC)CCCC=C12`, the activation was 0.53%.
With `CC(C)(C)c1csc(NC2=NS(=O)(=O)c3ccccc32)n1` the activation was 19.4% (active).
Molecule `COC(=O)c1cc(S(=O)(=O)N2CCN(c3ccccc3C)CC2)cn1C` has an activation of -4.6%.
`C[C@H](C(=O)N(C)c1ccccc1)[C@@H](O)c1ccc(Cl)cc1` showed an activation of 1.73%.
With `COc1ccc(CNC(=O)COC(=O)c2c(C)nn(-c3ccccc3)c2C)cc1OC` the activation was -3.17%.
Work on `CN1CCc2ccccc2C1Cc1ccccc1NC(=O)c1sc2ccccc2c1Cl` (stereo not given) yielded an activation of 5.85%.
`COc1ccc(C(=O)N2CCCN(C)CC2)c(OC)c1` was tested, and the activation was -2.22%.
Molecule `Cc1ccc(/C=N/NC(=O)c2sccc2OCc2ccc(F)cc2)cc1` has an activation of 3.63%.
In the case of `O=c1[nH]c(-c2ccccc2)cn1C1CCN(Cc2ccc(-c3nc4ccc(F)cc4nc3-c3ccccc3)cc2)CC1`, the activation is reported as 2.08%.
In the case of `COc1ccc(-c2cn3cccnc3n2)cc1`, the activation is reported as 14.7% (active).
For `CC(=O)OCCN1CCCC12CCC(c1ccccc1)CC2` (stereo not given), the activation was -0.9%.
Molecule `O=C(OCc1nnc(-c2ccccc2)o1)c1ccc2c(c1)C(=O)N(CCc1ccccc1)C2=O` has an activation of -0.76%.
`C=CCN1C(=O)N(Cc2ccccc2)c2ccccc2S1(=O)=O` showed an activation of -2.37%.
In the case of `O=C(Nc1cccc(Cl)c1)OC1CC2CC1[C@H]1CCCCN1[C@H]2Cc1ccccc1` (stereo not given in full), the activation is reported as -4.33%.
For `O=C(NCCC1=CCCCC1)C1CCN(S(=O)(=O)c2ccc(Cl)s2)CC1`, the activation was -1.78%.
For `CCOC(=O)N1CCN(S(=O)(=O)c2ccc(C(=O)Nc3ccc(F)cc3F)cc2)CC1`, the activation was 3.94%.
For `Cc1ccc(Cn2cc(COC(=O)N(C)Cc3ccccc3)nn2)cc1`, the activation was 0.1%.
`CC(=O)c1c(Nc2ccccc2)sc(C(=O)c2ccccc2)c1C` was tested, and the activation was 4.88%.
With `Cc1cc(O)c(NC(=O)c2ccc(C)c([N+](=O)[O-])c2)cc1C` the activation was 14.1% (active).
Molecule `O=C1Oc2ccccc2C(=O)/C1=C/c1ccccc1O` has an activation of -1.59%.
`Cc1ccc(CN2CCN(Cc3ccccc3-c3ccco3)CC2CCO)o1` (stereo not given) showed an activation of -2.88%.
`CC(C)(C)c1nnc(NC(=O)C2c3ccccc3Oc3ccccc32)s1` was tested, and the activation was 0.43%.
`O=C(CSCc1ccccc1)N1CCc2ccccc21` was tested, and the activation was 17.5% (active).
With `Cc1cccc(OCC(=O)Nc2ccccc2F)c1` the activation was 11.4% (active).
Molecule `Cc1nc(NC(=O)C(C)(C)C)sc1[N+](=O)[O-]` has an activation of -4.82%.
Work on `CN1C(=O)C2CC(O)C(SC3CC4C(=O)N(C)C(=O)C4CC3O)CC2C1=O` (stereo not given) yielded an activation of -0.94%.
Work on `CC(=O)c1ccc(OC(=O)N2CCOCC2)cc1` yielded an activation of 1.11%.
For `CC(C)=CCN1CCN(Cc2ccc(Oc3ncccn3)cc2)CC1CCO` (stereo not given), the activation was 3.6%.
Work on `CC(=O)c1ccc(NC(=O)c2sc3nc4n(c(=O)c3c2C)CCCCC4)cc1` yielded an activation of 6.99%.
Molecule `O=C(Nc1cc(Cl)cc(Cl)c1)OCCN1CCCC12CCC(c1ccccc1)CC2` (stereo not given) has an activation of -0.4%.
For `COC(=O)[C@H](C(C)C)N(CCc1cn(Cc2ccccc2)nn1)S(=O)(=O)c1ccc(F)cc1Br`, the activation was -2.66%.
In the case of `O=C(Nc1ccc(Cl)c(Cl)c1)c1ccccc1NC(=O)C1CC=CCC1C(=O)O` (stereo not given), the activation is reported as 15.7% (active).
With `CN1C(=O)c2cc(NS(C)(=O)=O)ccc2OC[C@@H]2O[C@@H](CC(=O)NCc3ccc(-c4ccccc4)cc3)CC[C@H]21` the activation was -3.14%.
`CC(C)C(=O)Nc1cccc(NC(=O)c2ccc([N+](=O)[O-])cc2Cl)c1` was tested, and the activation was -0.06%.
`CCN(C(=O)[C@@H](C1CC1)[C@@H](O)c1ccc2ccccc2c1)c1ccccc1` showed an activation of -0.8%.
`Cc1ccc(NC(=O)CC2C(=O)N(Cc3ccccc3)C(=S)N2NC(=O)c2cccc(F)c2)c(C)c1` (stereo not given) was tested, and the activation was -3.58%.
Molecule `CNC(=O)/C(=C\C=C\c1ccccc1)NC(=O)c1ccc([N+](=O)[O-])cc1` has an activation of 1.17%.
With `Cc1cccc(N2CCN(C(=O)c3cccc(N4C(=O)C5C6C=CC(C6)C5C4=O)c3)CC2)c1C` (stereo not given) the activation was -1.08%.
